These results are taken from PMC7862700, “An all-to-all approach to the identification of sequence-specific readers for epigenetic DNA modifications on cytosine”.

Holding throughout (experiment): DAPPL (digital affinity profiling via proximity ligation, sequencing); 10 mM Tris-HCl pH 7.5, 50 mM NaCl, 1 mM DTT, 4% glycerol, room temperature, 30 min; GST-TFs on glutathione beads, 16-mer random dsDNA library, 0.1% formaldehyde crosslink after washing; high values mean tight binding
The target of one test is T1, FEV (Homo sapiens, UniProt Q99581 1-238).
T1 sequence: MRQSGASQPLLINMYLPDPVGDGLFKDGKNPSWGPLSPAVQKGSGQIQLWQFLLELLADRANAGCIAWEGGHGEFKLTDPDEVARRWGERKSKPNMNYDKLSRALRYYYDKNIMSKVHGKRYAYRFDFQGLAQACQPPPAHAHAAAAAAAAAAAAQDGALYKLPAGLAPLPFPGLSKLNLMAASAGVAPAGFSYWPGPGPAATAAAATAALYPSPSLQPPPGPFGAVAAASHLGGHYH
The following applies: protein: recombinant; tags: N-terminal GST; dsDNA, one strand shown. In a few lines:
(§1)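 Binding signal is defined as a hexamer's read frequency for one factor over its frequency for the tag-only sample. To obtain reads, GST-fused human transcription factors were expressed in yeast, captured on glutathione beads, barcoded with DNA and pooled with that sample. Pools met 200 nmole of a 16-mer random double-stranded DNA library in Tris/NaCl/DTT/glycerol buffer for 30 min at room temperature before washing, 0.1% formaldehyde crosslinking, proximity ligation (BsaI/T4 ligase, 1 h, 37 °C), PCR and Illumina NextSeq500 sequencing.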

The target in another test is ETV5 (Homo sapiens, UniProt P41161 1-510). The following applies: protein: recombinant; tags: N-terminal GST; dsDNA, one strand shown. The method in brief: as §1
Chain of ETV5 (P41161 whole entry): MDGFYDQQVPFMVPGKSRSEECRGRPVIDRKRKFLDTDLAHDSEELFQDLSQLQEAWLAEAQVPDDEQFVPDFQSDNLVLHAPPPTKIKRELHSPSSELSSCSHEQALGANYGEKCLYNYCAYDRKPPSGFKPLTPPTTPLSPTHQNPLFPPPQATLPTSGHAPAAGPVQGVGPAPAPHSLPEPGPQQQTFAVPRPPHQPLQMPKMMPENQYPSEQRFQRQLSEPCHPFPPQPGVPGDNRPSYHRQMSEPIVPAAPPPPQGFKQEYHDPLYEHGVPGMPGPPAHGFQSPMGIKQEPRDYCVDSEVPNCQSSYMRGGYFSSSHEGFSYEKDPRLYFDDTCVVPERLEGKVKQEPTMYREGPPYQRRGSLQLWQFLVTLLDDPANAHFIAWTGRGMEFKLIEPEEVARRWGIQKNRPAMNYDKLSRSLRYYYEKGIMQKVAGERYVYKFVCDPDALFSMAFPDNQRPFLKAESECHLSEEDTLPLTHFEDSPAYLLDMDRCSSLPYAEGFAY
A further test deals with HSF1 (Homo sapiens, UniProt Q00613 1-529). The settings on record: protein: recombinant; tags: N-terminal GST; chain copies: 3; dsDNA, one strand shown. In a few lines: as §1
Chain of HSF1 (Q00613 whole entry): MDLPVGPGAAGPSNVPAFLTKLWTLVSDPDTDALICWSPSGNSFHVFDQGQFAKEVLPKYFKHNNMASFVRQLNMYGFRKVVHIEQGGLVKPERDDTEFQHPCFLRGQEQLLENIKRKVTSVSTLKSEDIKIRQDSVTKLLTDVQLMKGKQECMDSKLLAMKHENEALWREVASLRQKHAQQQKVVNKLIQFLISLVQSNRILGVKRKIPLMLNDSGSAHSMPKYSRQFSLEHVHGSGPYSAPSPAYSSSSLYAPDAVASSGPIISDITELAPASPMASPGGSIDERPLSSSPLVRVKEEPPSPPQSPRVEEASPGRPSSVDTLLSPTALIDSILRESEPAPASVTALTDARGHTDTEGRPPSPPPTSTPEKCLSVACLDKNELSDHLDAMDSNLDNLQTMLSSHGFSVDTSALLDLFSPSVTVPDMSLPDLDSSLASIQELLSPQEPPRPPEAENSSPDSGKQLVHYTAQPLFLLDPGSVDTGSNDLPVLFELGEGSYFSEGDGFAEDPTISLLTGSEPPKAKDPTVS
The next test has as its target T2, SPIC (Homo sapiens, UniProt Q8N5J4 1-248).
T2 sequence: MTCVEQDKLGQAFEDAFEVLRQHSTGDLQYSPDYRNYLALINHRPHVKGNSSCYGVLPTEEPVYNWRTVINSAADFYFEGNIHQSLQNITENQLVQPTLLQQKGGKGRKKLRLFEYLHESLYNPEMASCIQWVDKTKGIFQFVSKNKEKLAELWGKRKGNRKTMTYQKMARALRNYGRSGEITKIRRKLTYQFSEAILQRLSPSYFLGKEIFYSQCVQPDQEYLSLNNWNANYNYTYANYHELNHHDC
The settings on record: protein: recombinant; tags: N-terminal GST; dsDNA, one strand shown. The method in brief:
as §1

The next test deals with ELF4 (Homo sapiens, UniProt Q99607 1-663). The settings on record: protein: recombinant; tags: N-terminal GST; dsDNA, one strand shown. In a few lines:
as §1

The next test addresses T3, ELK4 (Homo sapiens, UniProt P28324-2 1-405).
T3 sequence: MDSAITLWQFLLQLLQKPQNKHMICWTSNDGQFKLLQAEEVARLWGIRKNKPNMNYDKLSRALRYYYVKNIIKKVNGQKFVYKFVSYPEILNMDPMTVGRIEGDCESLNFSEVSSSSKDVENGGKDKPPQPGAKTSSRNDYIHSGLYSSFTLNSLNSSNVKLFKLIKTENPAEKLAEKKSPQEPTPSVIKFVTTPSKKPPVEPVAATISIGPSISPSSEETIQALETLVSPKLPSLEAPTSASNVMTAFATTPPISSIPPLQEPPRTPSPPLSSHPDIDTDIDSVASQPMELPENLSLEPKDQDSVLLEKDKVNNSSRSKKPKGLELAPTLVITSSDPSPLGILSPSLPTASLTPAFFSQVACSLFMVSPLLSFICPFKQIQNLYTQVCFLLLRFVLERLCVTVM
The following applies: protein: recombinant; tags: N-terminal GST; dsDNA, one strand shown. In a few lines:
as §1

The target in a further test is T4, ETV2 (Homo sapiens, UniProt O00321 1-342).
T4 sequence: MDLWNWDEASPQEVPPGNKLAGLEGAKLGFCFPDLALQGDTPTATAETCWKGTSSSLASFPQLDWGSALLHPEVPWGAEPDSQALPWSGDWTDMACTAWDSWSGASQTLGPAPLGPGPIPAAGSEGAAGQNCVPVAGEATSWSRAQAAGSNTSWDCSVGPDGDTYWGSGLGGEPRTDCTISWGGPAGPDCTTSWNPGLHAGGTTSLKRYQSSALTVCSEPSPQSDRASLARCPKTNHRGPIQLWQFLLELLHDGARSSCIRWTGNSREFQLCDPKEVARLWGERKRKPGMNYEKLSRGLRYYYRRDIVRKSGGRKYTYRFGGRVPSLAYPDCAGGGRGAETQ
The following applies: protein: recombinant; tags: N-terminal GST; dsDNA, one strand shown. The method in brief:
as §1

For the next test, the target named is T5, ELF3 (Homo sapiens, UniProt P78545 1-371).
T5 sequence: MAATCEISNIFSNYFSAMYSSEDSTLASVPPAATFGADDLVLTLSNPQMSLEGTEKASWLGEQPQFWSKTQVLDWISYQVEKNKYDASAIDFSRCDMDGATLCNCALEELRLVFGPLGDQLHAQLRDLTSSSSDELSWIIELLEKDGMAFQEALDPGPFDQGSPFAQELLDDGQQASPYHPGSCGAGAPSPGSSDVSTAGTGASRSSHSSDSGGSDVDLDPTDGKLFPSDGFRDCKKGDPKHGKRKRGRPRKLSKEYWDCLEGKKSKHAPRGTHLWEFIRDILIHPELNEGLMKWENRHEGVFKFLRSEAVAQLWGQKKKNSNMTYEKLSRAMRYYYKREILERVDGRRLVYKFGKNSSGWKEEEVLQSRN
The settings on record: protein: recombinant; tags: N-terminal GST; dsDNA, one strand shown. The method in brief: as §1

A further test concerns the target CRX (Homo sapiens, UniProt O43186 1-299). The following applies: protein: recombinant; tags: N-terminal GST; dsDNA, one strand shown. In a few lines:
as §1

In the next test the target is ETV1 (Homo sapiens, UniProt P50549 1-477). The following applies: protein: recombinant; tags: N-terminal GST; dsDNA, one strand shown. In a few lines: as §1
Chain of ETV1 (P50549 whole entry): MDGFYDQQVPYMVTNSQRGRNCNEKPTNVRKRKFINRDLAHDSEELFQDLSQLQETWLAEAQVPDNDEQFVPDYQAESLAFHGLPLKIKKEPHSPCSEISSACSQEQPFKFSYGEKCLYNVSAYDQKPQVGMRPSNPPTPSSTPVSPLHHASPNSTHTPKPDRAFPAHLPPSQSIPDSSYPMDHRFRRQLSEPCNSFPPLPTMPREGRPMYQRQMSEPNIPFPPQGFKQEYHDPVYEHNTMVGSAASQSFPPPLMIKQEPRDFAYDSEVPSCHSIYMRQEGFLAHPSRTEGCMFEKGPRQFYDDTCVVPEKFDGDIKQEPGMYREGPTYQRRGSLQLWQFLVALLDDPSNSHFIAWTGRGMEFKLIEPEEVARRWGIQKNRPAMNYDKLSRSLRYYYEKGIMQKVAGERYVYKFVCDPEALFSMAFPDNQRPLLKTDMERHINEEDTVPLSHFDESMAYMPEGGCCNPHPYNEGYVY
A further test concerns the target T6, ERF (Homo sapiens, UniProt P50548 1-548).
T6 sequence: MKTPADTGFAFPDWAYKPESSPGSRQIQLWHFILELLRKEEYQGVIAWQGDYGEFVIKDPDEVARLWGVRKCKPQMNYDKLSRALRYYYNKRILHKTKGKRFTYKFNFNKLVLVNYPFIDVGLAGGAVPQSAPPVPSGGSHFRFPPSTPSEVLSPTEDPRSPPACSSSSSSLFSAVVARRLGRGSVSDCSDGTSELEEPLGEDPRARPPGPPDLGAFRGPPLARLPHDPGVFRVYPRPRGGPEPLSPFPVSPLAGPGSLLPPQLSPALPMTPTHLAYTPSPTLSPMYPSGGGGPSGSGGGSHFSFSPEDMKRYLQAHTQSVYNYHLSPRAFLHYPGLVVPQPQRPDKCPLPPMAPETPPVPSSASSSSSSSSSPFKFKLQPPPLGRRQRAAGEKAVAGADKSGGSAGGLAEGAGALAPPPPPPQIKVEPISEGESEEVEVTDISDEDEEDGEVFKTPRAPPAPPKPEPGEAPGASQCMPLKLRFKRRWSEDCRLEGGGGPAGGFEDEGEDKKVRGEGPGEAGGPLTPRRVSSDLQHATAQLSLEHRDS
The following applies: protein: recombinant; tags: N-terminal GST; dsDNA, one strand shown. In a few lines: as §1

For the next test, the target named is T7, ETV3L (Homo sapiens, UniProt Q6ZN32 1-361).
T7 sequence: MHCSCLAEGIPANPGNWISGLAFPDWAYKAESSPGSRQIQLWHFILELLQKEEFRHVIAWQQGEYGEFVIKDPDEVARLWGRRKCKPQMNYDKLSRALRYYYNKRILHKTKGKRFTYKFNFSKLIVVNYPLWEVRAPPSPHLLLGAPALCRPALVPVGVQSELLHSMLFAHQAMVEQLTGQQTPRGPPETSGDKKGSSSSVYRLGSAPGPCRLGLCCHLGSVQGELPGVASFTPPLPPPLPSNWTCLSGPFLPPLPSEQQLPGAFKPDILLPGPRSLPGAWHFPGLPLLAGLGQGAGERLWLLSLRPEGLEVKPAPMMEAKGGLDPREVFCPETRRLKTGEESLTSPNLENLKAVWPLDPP
The settings on record: protein: recombinant; tags: N-terminal GST; dsDNA, one strand shown. The method in brief: as §1

Another test addresses T8, ETS2 (Homo sapiens, UniProt P15036 1-469).
T8 sequence: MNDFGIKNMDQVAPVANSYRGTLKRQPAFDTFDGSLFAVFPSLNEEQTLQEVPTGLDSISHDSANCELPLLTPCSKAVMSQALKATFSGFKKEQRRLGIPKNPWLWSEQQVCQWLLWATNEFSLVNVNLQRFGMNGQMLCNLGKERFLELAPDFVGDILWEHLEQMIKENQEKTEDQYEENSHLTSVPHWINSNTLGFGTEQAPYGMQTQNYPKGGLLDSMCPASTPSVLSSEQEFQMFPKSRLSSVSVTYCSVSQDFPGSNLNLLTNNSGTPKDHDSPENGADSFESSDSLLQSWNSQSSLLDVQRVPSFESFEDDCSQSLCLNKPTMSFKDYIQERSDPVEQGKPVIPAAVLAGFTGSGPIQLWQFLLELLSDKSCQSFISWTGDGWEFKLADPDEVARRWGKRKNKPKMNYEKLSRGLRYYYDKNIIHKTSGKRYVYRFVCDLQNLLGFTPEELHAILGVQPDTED
The settings on record: protein: recombinant; tags: N-terminal GST; dsDNA, one strand shown. In a few lines:
as §1

The next test has as its target T9, SPDEF (Homo sapiens, UniProt O95238 1-335).
T9 sequence: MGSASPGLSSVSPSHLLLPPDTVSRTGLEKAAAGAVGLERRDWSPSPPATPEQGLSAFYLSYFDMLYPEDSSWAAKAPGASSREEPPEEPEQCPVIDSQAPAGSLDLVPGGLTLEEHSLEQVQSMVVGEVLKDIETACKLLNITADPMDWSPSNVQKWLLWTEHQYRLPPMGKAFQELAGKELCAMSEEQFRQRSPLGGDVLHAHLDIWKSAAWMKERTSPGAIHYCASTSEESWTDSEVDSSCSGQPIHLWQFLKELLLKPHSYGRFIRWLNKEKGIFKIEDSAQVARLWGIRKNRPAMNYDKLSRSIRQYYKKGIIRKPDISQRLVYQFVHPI
The settings on record: protein: recombinant; tags: N-terminal GST; dsDNA, one strand shown. The method in brief:
as §1

For a further test, the target named is T10, ETV7 (Homo sapiens, UniProt Q9Y603 1-341).
T10 sequence: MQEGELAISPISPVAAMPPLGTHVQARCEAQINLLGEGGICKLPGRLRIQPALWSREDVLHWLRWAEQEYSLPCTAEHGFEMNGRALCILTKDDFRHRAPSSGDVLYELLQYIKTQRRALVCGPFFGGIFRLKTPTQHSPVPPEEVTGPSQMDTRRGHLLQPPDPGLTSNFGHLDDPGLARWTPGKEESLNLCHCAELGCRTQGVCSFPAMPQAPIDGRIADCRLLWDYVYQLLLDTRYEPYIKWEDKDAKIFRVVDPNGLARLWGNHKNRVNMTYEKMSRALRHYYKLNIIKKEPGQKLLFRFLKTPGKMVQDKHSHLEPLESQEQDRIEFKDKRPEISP
The settings on record: protein: recombinant; tags: N-terminal GST; dsDNA, one strand shown. The method in brief:
as §1

The next test addresses T11, ELF5 (Homo sapiens, UniProt Q9UKW6-2 1-255).
T11 sequence: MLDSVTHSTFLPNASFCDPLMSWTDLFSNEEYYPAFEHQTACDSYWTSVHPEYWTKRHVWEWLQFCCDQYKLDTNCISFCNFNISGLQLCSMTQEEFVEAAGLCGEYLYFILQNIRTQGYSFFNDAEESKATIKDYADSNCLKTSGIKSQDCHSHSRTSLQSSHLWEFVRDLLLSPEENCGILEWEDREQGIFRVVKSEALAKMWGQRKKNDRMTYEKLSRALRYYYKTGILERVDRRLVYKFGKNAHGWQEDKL
The settings on record: protein: recombinant; tags: N-terminal GST; dsDNA, one strand shown. The method in brief:
as §1

The next test concerns the target T12, ETV3 (Homo sapiens, UniProt P41162-2 1-143).
T12 sequence: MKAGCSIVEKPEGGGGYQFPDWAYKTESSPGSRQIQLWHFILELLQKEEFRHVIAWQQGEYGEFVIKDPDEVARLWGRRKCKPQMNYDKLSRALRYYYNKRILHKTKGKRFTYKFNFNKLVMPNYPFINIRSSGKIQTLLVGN
The settings on record: protein: recombinant; tags: N-terminal GST; dsDNA, one strand shown. The method in brief:
as §1

In the next test the target is ETV6 (Homo sapiens, UniProt P41212 1-452). The following applies: protein: recombinant; tags: N-terminal GST; dsDNA, one strand shown. The method in brief: as §1
Chain of ETV6 (P41212 whole entry): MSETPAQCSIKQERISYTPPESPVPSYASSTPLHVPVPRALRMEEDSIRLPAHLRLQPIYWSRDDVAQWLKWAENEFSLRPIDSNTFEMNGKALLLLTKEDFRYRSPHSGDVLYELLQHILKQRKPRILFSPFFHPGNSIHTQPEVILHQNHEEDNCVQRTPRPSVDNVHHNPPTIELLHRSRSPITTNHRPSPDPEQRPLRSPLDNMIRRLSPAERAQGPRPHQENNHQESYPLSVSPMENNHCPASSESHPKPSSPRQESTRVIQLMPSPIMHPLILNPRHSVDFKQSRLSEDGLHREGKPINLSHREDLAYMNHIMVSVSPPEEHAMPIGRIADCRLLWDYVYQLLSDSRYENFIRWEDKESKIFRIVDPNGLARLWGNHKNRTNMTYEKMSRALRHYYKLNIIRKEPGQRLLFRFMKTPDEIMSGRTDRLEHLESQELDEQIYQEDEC

Chain of ELF4 (Q99607 whole entry): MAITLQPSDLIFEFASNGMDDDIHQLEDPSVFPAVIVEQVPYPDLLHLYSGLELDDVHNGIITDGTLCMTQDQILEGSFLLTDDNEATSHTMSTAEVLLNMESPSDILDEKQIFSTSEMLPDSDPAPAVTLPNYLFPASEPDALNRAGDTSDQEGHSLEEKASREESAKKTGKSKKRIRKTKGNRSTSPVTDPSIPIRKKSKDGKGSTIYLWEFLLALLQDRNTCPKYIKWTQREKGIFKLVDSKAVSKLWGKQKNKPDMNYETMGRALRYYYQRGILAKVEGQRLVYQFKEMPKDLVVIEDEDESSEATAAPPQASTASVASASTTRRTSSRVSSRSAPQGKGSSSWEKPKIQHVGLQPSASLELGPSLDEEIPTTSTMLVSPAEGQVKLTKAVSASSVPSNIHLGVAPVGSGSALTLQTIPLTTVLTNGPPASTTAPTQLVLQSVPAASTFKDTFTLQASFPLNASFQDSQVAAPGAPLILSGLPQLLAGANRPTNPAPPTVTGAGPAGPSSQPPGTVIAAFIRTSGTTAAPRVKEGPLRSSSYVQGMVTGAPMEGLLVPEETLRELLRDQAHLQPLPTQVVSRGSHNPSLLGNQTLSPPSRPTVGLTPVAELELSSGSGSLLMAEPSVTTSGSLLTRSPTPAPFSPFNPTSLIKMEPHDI
Chain of CRX (O43186 whole entry): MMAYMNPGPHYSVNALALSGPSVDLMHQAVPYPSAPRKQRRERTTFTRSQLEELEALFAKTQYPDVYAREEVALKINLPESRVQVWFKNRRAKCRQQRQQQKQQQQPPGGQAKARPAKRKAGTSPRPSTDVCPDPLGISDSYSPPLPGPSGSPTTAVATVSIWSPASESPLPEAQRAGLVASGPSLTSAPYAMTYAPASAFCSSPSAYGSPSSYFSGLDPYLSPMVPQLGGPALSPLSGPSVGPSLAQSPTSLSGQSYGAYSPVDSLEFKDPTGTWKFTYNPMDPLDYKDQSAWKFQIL

In the case of ATATAC, the binding signal with FEV is 1.11 fold enrichment (6-mer frequency, TF over GST control); with ETV5, 1.16 fold enrichment (6-mer frequency, TF over GST control); with HSF1, 1.12 fold enrichment (6-mer frequency, TF over GST control); with SPIC, 1.17 fold enrichment (6-mer frequency, TF over GST control); with ELF4, 1.13 fold enrichment (6-mer frequency, TF over GST control); with ELK4 it was 1.2 fold enrichment (6-mer frequency, TF over GST control). The binding signal is 1.12 fold enrichment (6-mer frequency, TF over GST control) in the test with ETV2; 1.22 fold enrichment (6-mer frequency, TF over GST control) in the test with ELF3; 1.08 fold enrichment (6-mer frequency, TF over GST control) with CRX; 1.21 fold enrichment (6-mer frequency, TF over GST control) with ETV1; 1.19 fold enrichment (6-mer frequency, TF over GST control) with ERF; 1.17 fold enrichment (6-mer frequency, TF over GST control) with ETV3L. The binding signal in the test with ETS2 was 1.26 fold enrichment (6-mer frequency, TF over GST control); in the test with SPDEF, 1.29 fold enrichment (6-mer frequency, TF over GST control); with ETV7 it was 1.24 fold enrichment (6-mer frequency, TF over GST control); with ELF5 it was 1.12 fold enrichment (6-mer frequency, TF over GST control); with ETV3, 1.17 fold enrichment (6-mer frequency, TF over GST control); with ETV6, 1.19 fold enrichment (6-mer frequency, TF over GST control).
